This is a sample that favours compounds with a hit; in the whole collection about 4.1% have one here.
DAX1 inh-1: NR0B1 (DAX1) inhibition. 340,000 tested, 0.99% active. P51843. HEK293 Gal4-DAX1 luciferase reporter, luminescence. inhibition, % at 6.75 µM;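 active = inhibition above the mean over all tested compounds plus 3 SD, cut at about 4.2% in these data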;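 also: 0% = DAX1-transfected cells with DMSO and 100% = empty-vector control cells with DMSO; inhibition shows as a rise in luminescence from relieved DAX1 repression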
Target sequence (P51843 207-470 limits assumed): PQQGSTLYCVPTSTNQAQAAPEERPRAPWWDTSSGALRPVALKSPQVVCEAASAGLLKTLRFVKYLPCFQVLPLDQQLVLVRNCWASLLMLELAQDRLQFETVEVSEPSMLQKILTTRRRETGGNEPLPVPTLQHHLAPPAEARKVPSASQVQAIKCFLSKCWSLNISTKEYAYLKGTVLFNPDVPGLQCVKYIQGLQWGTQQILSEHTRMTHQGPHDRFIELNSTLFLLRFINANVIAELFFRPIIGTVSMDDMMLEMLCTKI
ssDAF-12 act: S. stercoralis DAF-12 activation, primary screen. HEK293 ssDAF-12/GRIP1 lit1-tk-luc reporter, luminescence; % of 3 µM dafachronic acid response. activation, % at 6.8 µM. 370,000 tested, 1% active;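 active = activation above the mean over all tested compounds plus 3 SD, cut at about 0.9% in these data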;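 also: 0% = DMSO-only wells and 100% = 3 µM delta7-dafachronic acid wells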
hgDAF12 agonist: agonists of H. glycines DAF-12 nuclear receptor | HEK293 GAL4-hgDAF12 UAS-luciferase reporter, agonist luminescence; normalized to butyrate control | activation, % at 6.8 µM | 370,000 tested, 1.8% active | AID 687014;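 active = activation above a cutoff set at the mean of all screened compounds plus 3 SD, cut at about 10% in these data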;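 also: 0% = DMSO wells and 100% = sodium butyrate wells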
hcDAF-12 act: activators of H. contortus DAF-12 nuclear receptor. HEK293 hcDAF-12 lit1-tk-luc reporter, luminescence; 0% DMSO, 100% Δ7-dafachronic acid. AID 652067. activation, % at 6.8 µM. 370,000 tested, 1.4% active;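 active = activation above the mean of all tested compounds plus 3 SD, cut at about 5.5% in these data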;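 also: 100% = response to 3 µM Δ7-dafachronic acid high control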
DAX1 inh-2: blocks DAX1 repression of SF-1 activated StAR promoter; HEK293T StAR-luciferase reporter, SF-1/DAX-1 repression relief; 370,000 tested, 1.1% active; inhibition, % at 6.8 µM;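 active = inhibition above the mean over all tested compounds plus 3 SD, cut at about 3.6% in these data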;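 also: 0% = DAX-1 cells with DMSO and 100% = cells lacking DAX-1 with DMSO; higher inhibition means more luminescence from relief of DAX-1 repression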
DAX1 inh confirm: confirmation of human DAX1 (NR0B1) inhibitors. inhibition, % at 6.8 µM. 2,400 tested, 87% active. AID 652134. shares compounds with DAX1 inh-2. HEK293T StAR-promoter luciferase reporter, SF-1/DAX-1 repression;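 active = inhibition above the average of every tested compound plus 3 SD, cut at about 3.8% in these data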;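 also: 0% = DAX-1 cells with DMSO and 100% = no DAX-1 control cells with DMSO; active compounds raise luminescence by relieving repression of the StAR reporter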
Target sequence (P51843 whole entry, looked up): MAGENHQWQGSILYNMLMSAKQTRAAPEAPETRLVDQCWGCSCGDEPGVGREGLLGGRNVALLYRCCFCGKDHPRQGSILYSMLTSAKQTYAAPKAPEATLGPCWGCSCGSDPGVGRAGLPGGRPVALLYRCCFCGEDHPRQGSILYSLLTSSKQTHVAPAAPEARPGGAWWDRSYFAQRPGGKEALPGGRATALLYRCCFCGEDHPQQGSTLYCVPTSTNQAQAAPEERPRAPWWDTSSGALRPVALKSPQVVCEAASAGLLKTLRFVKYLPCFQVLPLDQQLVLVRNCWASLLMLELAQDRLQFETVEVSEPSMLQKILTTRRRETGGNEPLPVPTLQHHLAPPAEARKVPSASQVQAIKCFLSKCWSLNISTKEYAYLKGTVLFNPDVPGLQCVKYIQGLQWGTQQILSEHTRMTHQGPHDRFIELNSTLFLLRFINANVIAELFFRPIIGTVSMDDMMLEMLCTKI
SF1 mutant ctr: counter-screen for DAX1 inhibitors: nonselective inhibitors with SF-1 AF2 mutant. shares compounds with DAX1 inh-2. HEK293 StAR-luciferase, luminescence. inhibition, % at 6.8 µM. 2,400 tested, 78% active. AID 652136;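 active = inhibition above the mean of all tested compounds plus 3 SD, cut at about 3% in these data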;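 also: 0% = DAX-1 transfected cells with DMSO and 100% = cells without DAX-1 with DMSO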
* marks the source's active call; other numbers are inactive results; . = no result shown.

SMILES | DAX1 inh-1 | ssDAF-12 act | hgDAF12 agonist | hcDAF-12 act | DAX1 inh-2 | others
Cc1nnc(NC(=O)c2ccc3ccccc3c2)s1 | 1.1 | -0.5 | 7.4 | 1.7 | 5.4* | DAX1 inh confirm=10.2*;SF1 mutant ctr=5.4*
CO[C@H]([C@H](C)/C=C/N(C)C=O)[C@@H](C)C(=O)CC[C@H](C)[C@H](O)[C@H](C)[C@H]1OC(=O)/C=C/C(C)=C/C[C@H](O)C[C@@H]2C=CC[C@@H](C[C@H](OC)C(C)(O)[C@@H](OC)C[C@@H](OC)[C@@H]1C)O2 (stereo partly specified) | . | -1.4 | -8.9 | -2.6 | .
O=C(c1cc(-c2ccc(Cl)cc2Cl)on1)N1CCOCC1 | -2.7 | 0.0 | 6.5 | 4.2 | 6.1* | DAX1 inh confirm=7.9*;SF1 mutant ctr=1.8
COC(=O)c1sc(-c2cccs2)cc1NC(=O)/C=C/C(=O)O | . | -1.7 | 0.5 | 0.9 | -0.1
Nc1cc(Cl)ccc1Nc1ccncc1 | -0.3 | -0.7 | 0.7 | -1.4 | -0.3
COc1ccc(OC)c(NC(=O)Nc2nnc(COCCO)s2)c1 | . | -1.0 | -0.2 | 1.6 | -0.5
COc1ccc2c(c1)N=CN1CCc3c([nH]c4ccccc34)C3=NCC[C@@]321 | . | -1.6 | 0.0 | -2.2 | .
O=C(NCCCc1ccccc1)C1CCN(c2nc(-c3ccc(Br)cc3)cs2)CC1 | . | -2.5 | 0.9 | -3.4 | .
CCN1CCN(c2ccc(S(=O)(=O)N3CCCCC3)cc2NC(=O)/C=C/c2ccc(Cl)cc2)CC1 | -0.3 | -1.0 | 0.2 | -0.9 | 4.8* | DAX1 inh confirm=1.5;SF1 mutant ctr=-0.2
Cc1cc(N)n2ncc(-c3cccc(Br)c3)c2n1 | 0.4 | 0.5 | 10.2 | 3.8 | 4.9* | DAX1 inh confirm=7.0*;SF1 mutant ctr=3.7*
Cc1ccc(CNC(=O)c2ccccc2NC(=O)CN2CCN(C)CC2)cc1 | -0.6 | -0.8 | 0.9 | 1.6 | 0.3
COc1ccc(-n2c(COc3ccc(C)cc3)nnc2SCC(=O)c2ccc(-c3ccccc3)cc2)cc1 | . | -1.4 | 1.6 | -1.4 | -0.5
O=C(O)c1ccc(-c2noc(-c3cccc(F)c3)n2)cc1 | 2.0 | -0.7 | 6.4 | 0.0 | 2.3
Cc1nn(C(C)(C)C)c(C)c1/C=N/OC(=O)Nc1ccc(Cl)c(Cl)c1 | -6.7 | -3.4 | -12.9 | -7.1 | -1.3
CC(C)(C)c1csc(NC(=O)C2=COCCO2)n1 | 1.7 | 0.2 | 11.6* | 0.9 | 6.6* | DAX1 inh confirm=8.2*;SF1 mutant ctr=5.3*
COc1ccc(Cc2c(-c3cccc(Br)c3)nc3ccc(Br)cn23)c(C)c1 | . | -0.2 | 3.9 | 0.8 | 5.1* | DAX1 inh confirm=3.3;SF1 mutant ctr=3.5*
Cc1ccc2occ(/C=N/NC(=O)c3ccccc3O)c(=O)c2c1 | 0.9 | -0.4 | 4.8 | 6.4* | 10.4* | DAX1 inh confirm=7.3*;SF1 mutant ctr=7.6*
C=CCN=C1NC(c2ccccc2C(F)(F)F)C(C(=O)OC)=C(C)N1Cc1ccccc1C(F)(F)F (stereo unspecified) | . | -0.7 | -1.0 | 1.2 | 0.0
O=C(N[C@H](Cc1ccccc1)C(=O)N1CCN(C(=O)N2CCCCC2)CC1)[C@H]1O[C@@H](n2ccc(=O)[nH]c2=O)[C@H](O)[C@@H]1O | . | -1.1 | -3.1 | 0.0 | -0.1
Cc1ccc(/C=N/Nc2ccccn2)s1 | 0.6 | -0.1 | 10.7* | 0.5 | 0.3
Cc1n[nH]c2ccccc2c1=O | 1.0 | -0.3 | 0.5 | 2.5 | 0.9
CCc1sc(C(=O)Nc2ccc3c(c2)OCO3)cc1C | 0.3 | 0.1 | 10.8* | 3.4 | 7.6* | DAX1 inh confirm=9.3*;SF1 mutant ctr=6.5*
O=C(Cc1ccccc1)NC1CCCCN(Cc2cccc(Cl)c2)C1=O (stereo unspecified) | . | -1.9 | 3.0 | -2.4 | 0.8
Cc1cc(C(=O)Nc2ccc3c(c2)OCO3)no1 | 0.9 | 0.1 | 10.2 | 5.3 | 7.8* | DAX1 inh confirm=9.1*;SF1 mutant ctr=7.5*
O=C(CCCC(=O)N1CCN(c2ccccc2F)CC1)c1ccccc1 | 17.2* | -0.2 | 8.3 | 0.3 | 1.6
SMILES | DAX1 inh-1 | ssDAF-12 act | hgDAF12 agonist | hcDAF-12 act | DAX1 inh-2 | others
Nc1ccc2ccccc2c1C(=O)c1ccccc1 | -0.2 | -0.5 | 3.5 | 0.1 | -0.4
FC(F)(F)c1ccccc1C(C#Cc1ccccc1)NCc1ccc2c(c1)OCO2 (stereo unspecified) | . | -0.3 | 0.2 | -2.2 | -0.9
CC(c1ccc(F)cc1)n1cc(C(=O)NCCN(C)C)nn1 (stereo unspecified) | 5.5* | -0.7 | -0.2 | -0.8 | 0.3
CC1(CCc2ccccc2)NC(=O)N(CC(=O)O)C1=O (stereo unspecified) | 3.2 | -1.0 | 0.5 | -0.2 | 0.7
O=C(NCCc1c[nH]c2ccccc12)OCc1cn(Cc2cc(F)cc(F)c2)nn1 | . | -1.1 | -5.9 | -3.4 | 0.1
COc1cccc(N2CCN(C(=O)c3ccc(CS(=O)c4ccccc4Cl)o3)CC2)c1 (stereo unspecified) | -0.8 | -1.3 | -3.7 | -1.7 | 11.0* | DAX1 inh confirm=14.1*;SF1 mutant ctr=-8.6
Cc1ccc(NC(=S)NNC(=O)Nc2ccccc2)cc1 | 1.6 | 1.4* | 11.6* | 3.2 | 5.7* | DAX1 inh confirm=5.6*;SF1 mutant ctr=2.5
Cc1ccc(S(=O)(=O)CCC(=O)OCC(=O)NCCc2ccccc2)cc1 | 1.1 | -1.0 | 2.1 | -1.5 | -1.6
Cc1ccnc(NC(=O)c2cccc(S(=O)(=O)N3CCN(c4ccccc4)CC3)c2)c1 | -0.9 | 0.5 | 10.2 | 4.8 | 13.1* | DAX1 inh confirm=4.0*;SF1 mutant ctr=2.8
CCS(=O)(=O)Nc1c(C(=O)OC)[nH]c2ccccc12 | -0.3 | -0.1 | -2.2 | 3.4 | 0.4
Cn1ccc2c(-c3ccc(C(N)=O)cc3)cc3c(c21)C1CCC3O1 (stereo unspecified) | . | -1.1 | -3.7 | -0.3 | 4.6* | DAX1 inh confirm=1.0;SF1 mutant ctr=-0.2
CSc1ccc(Cc2ccc(Cl)cc2Cl)nn1 | 4.3* | -0.6 | 3.5 | 0.4 | 0.5
N#Cc1cccc(C(=O)C(=O)N2CCN(c3ccccc3)CC2)c1 | . | -1.0 | -2.0 | 1.1 | 0.4
C=CCn1c(O)c(C2=c3ccccc3=NC2=O)sc1=Nc1ccc(O)cc1 | 2.1 | -0.4 | 1.5 | 4.2 | 0.0
COc1ccc(-c2cc(=O)c3c(C)cc(O)cc3o2)cc1 | 1.9 | 1.8* | 12.1* | 6.5* | 5.6* | DAX1 inh confirm=13.3*;SF1 mutant ctr=4.6*
Cc1ccc2oc(C(=O)NCCCN3CCOCC3)c(C)c2c1 | 3.0 | 0.3 | 11.4* | 5.2 | 6.6* | DAX1 inh confirm=8.9*;SF1 mutant ctr=7.6*
CC1(C)CC(=O)C=C(c2ccc(-c3ccc4[nH]ccc4c3)cc2)C1=O | -0.7 | 0.2 | 7.5 | 3.7 | 5.3* | DAX1 inh confirm=11.8*;SF1 mutant ctr=-0.1
CC(=O)Nc1ccc(-c2ccnc3c2CC(C(=O)NCc2ccccc2)O3)cc1 (stereo unspecified) | . | 0.0 | -6.2 | 0.8 | 4.5* | DAX1 inh confirm=9.6*;SF1 mutant ctr=-7.1
CC1CCN(C(=O)CNC(=O)c2ccc(Br)o2)CC1 | 1.9 | -0.2 | 8.6 | 5.2 | 4.9* | DAX1 inh confirm=3.3;SF1 mutant ctr=1.8
COc1ccc(N(CC(=O)Nc2cc(Cl)ccc2OC)C2=NC3CS(=O)(=O)CC3S2)cc1 (stereo unspecified) | 1.0 | -0.5 | 0.0 | 0.3 | -1.0
COc1ccc(S(=O)(=O)N2CCCCC2)cc1NC(=O)c1ccc(Cl)nc1 | 0.7 | -1.6 | -0.2 | -2.4 | -0.4
CC(C)Sc1nnc(NC(=O)c2ccc3c(c2)OCO3)s1 | 0.8 | 0.6 | 3.6 | -0.3 | 5.3* | DAX1 inh confirm=7.7*;SF1 mutant ctr=4.4*
Cc1noc(NS(=O)(=O)c2ccc(N/C=C\C(=O)c3ccncc3)cc2)c1C | 2.2 | -1.2 | -0.3 | -0.9 | 1.1
Cc1ccc(NC(=O)CNCc2ccccc2OCC(=O)Nc2ccc(I)cc2)cc1 | . | -1.3 | 4.4 | -3.2 | -0.2
O=C(O)c1ccc(N/C(=N\S(=O)(=O)c2ccc(Cl)cc2)c2ccccc2)cc1 | -0.1 | -1.0 | -4.3 | 1.1 | 0.2

Screens: PubChem, The Scripps Research Institute Molecular Screening Center
